Data on four compounds can be found in PubChem BioAssay (EPA / NIEHS).

Test [1] in a line: APR_HepG2_CellLoss_72hr: Apredica 72-hour HepG2 Assay for Cell Loss (AID 2282915). The settings on record: high-content imaging. The method in brief: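 HepG2 cells exposed 72 h to compound at 0.39–200 uM (10 concentrations, duplicate) in 0.5% DMSO. Fixed with 3.7% formaldehyde and Hoechst 33342-stained. Imaged at 20x; nuclear count gives cell number, fitted bidirectionally versus DMSO.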

Test [2] can be described thus: APR_HepG2_P-H2AX_72hr: Apredica 72-hour HepG2 Assay for H2AX Phosphorylation (AID 2282916).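 Note: phospho-histone H2A.x immunostain intensity per cell marking DNA damage.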 The settings on record: imaging, actives raise or lower the signal. An outline of the steps: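 HepG2 cells treated 72 h at 0.39–200 uM, 0.5% DMSO final, duplicates. Formaldehyde-fixed, Triton-permeabilised, immunostained for phospho-H2A.x with Hoechst; fluorescence imaged at 20x, bidirectional fit versus DMSO.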

A short description of test [3]: APR_HepG2_MitoMembPot_72hr: Apredica 72-hour HepG2 Assay for Mitochondrial Membrane Potential (AID 2282917). The settings on record: imaging, actives raise or lower the signal. An outline of the steps:
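HepG2 cells dosed 72 hr with compound at 0.39–200 uM in duplicate, 0.5% v/v DMSO final. Mitochondria stained with 250 nM MitoTracker Red CMXRos for 30 min before formaldehyde fixation, imaged by high-content fluorescence; bidirectional fit versus DMSO.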

A short description of test [4]: APR_HepG2_MitoticArrest_72hr: Apredica 72-hour HepG2 Assay for Mitotic Arrest (AID 2282918). The settings on record: high-content imaging, actives raise or lower the signal. An outline of the steps:
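HepG2 cells treated 72 h at 0.39–200 uM, 0.5% DMSO final; formaldehyde-fixed, stained with Hoechst 33342 and phospho-histone H3 antibody, imaged by high-content fluorescence; bidirectional fit versus DMSO.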

Test [5] in a line: APR_HepG2_MicrotubuleCSK_72hr: Apredica 72-hour HepG2 Assay for Microtubule CSK Stabilty (AID 2282919). As to conditions: HepG2 microtubule cytoskeleton, high-content imaging, actives raise or lower the signal. An outline of the steps:
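HepG2 cells were exposed 72 hr to compound at 0.39–200 uM in duplicate (0.5% DMSO final), then fixed and permeabilized. Alpha-tubulin immunofluorescence was imaged by high-content microscopy, with bidirectional fitting against DMSO and taxol as positive control.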

A short description of test [6]: APR_HepG2_P-H2AX_24hr: Apredica 24-hour HepG2 Assay for H2AX Phosphorylation (AID 2282920). The settings on record: high-content imaging, actives raise or lower the signal. The method in brief:
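HepG2 cells dosed 24 h at 0.39–200 uM (10 points, duplicate, 0.5% DMSO final). Formaldehyde-fixed and permeabilized, then immunostained for phospho-H2A.x with Hoechst. Fluorescence quantified by high-content imaging, fitted bidirectionally versus DMSO.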

The nature of test [7]: APR_HepG2_StressKinase_72hr: Apredica 72-hour HepG2 Assay for Stress Kinase (AID 2282921). The settings on record: HepG2 stress kinase (phospho-c-Jun) imaging, actives raise or lower the signal. An outline of the steps:
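HepG2 cells treated 72 hr with 0.39–200 uM compound, 0.5% v/v DMSO, duplicate wells. After formaldehyde fixation and Triton permeabilization, stained with anti-phospho-c-Jun (1:500) and Cy3 secondary, imaged at 20x. Fitted in both directions against DMSO.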

A short description of test [8]: APR_HepG2_StressKinase_24hr: Apredica 24-hour HepG2 Assay for Stress Kinase (AID 2282922). The settings on record: HepG2 stress kinase (phospho-c-Jun) imaging, actives raise or lower the signal. The method in brief: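 HepG2 cells exposed 24 h to 0.39–200 uM compound in duplicate (0.5% v/v DMSO final). Cells fixed in 3.7% formaldehyde, permeabilized and immunostained for phospho-c-Jun; read by high-content fluorescence imaging, fitted bidirectionally against DMSO.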

Test [9] is described as follows: APR_HepG2_p53Act_72hr: Apredica 72-hour HepG2 Assay for p53 Activation (AID 2282923).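 Note: average cellular p53 protein immunofluorescence intensity in HepG2 cells.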 As to conditions: high-content imaging, actives raise or lower the signal. The method in brief:
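HepG2 cells exposed 72 h to 0.39–200 uM in 0.5% DMSO, duplicates. Fixed, permeabilized cells immunostained for p53 (Cy5) with Hoechst; imaged at 20x, fluorescence analyzed bidirectionally against DMSO.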

Test [10] in a line: APR_HepG2_MitoMass_72hr: Apredica 72-hour HepG2 Assay for Mitochondrial Mass (AID 2282924).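 Note: MitoTracker Red CMXRos stain intensity per cell imaged as mitochondrial mass.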 The settings on record: high-content imaging, actives raise or lower the signal. An outline of the steps:
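HepG2 cells dosed 72 hr at 0.39–200 uM (0.5% DMSO), in duplicate. MitoTracker Red CMXRos 250 nM loaded 30 min before formaldehyde fixation; high-content fluorescence imaging, bidirectional fit versus DMSO.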

A short description of test [11]: ATG_CRE_CIS: Attagene CIS-FACTORIAL HepG2 Assay for human cAMP Responsive Element (CRE) binding protein 3 (AID 2282926). As to conditions: HepG2 CRE cis-reporter, Attagene multiplexed mRNA; actives raise or lower the signal. An outline of the steps:
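HepG2 cells transiently transfected with cis-element-driven multiple reporter transcription units; CRE reporter mRNA measured 24 h after dosing by RT-PCR, 6-FAM labelling, HpaI digestion and capillary electrophoresis. Bidirectional fit versus DMSO baseline.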

The target of test [12] is CCAAT/enhancer-binding protein beta (Homo sapiens) (UniProt P17676). The test can be described thus: ATG_C_EBP_CIS: Attagene CIS-FACTORIAL HepG2 Assay for human CCAAT/Enhancer Binding Protein (C/EBP) beta (AID 2282927). As to conditions: HepG2 Attagene cis-factorial transcription factor reporter; actives raise or lower the signal. An outline of the steps: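 Transiently transfected HepG2 (MRTU library, endogenous TF-driven promoters); 24 h dosing; total RNA → oligo(dT) RT → PCR → 6-FAM primer extension → HpaI digest → CE; fit bidirectionally vs DMSO.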

Test [13] in a line: ATG_CMV_CIS: Attagene CIS-FACTORIAL HepG2 Assay for human CMV (Internal Marker) (AID 2282928).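 Note: endpoint acts as a background internal control marker rather than a target.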 As to conditions: HepG2 CMV promoter reporter, transcription factor profiling; actives raise or lower the signal. The method in brief: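 Cell system: HepG2, transiently transfected multiple reporter units under cis promoters. Exposure: 24 h. Detection: RT-PCR, FAM labeling, HpaI digestion, capillary electrophoresis. Analysis: bidirectional, DMSO baseline.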

Test [14] in a line: ATG_DR4_LXR_CIS: Attagene CIS-FACTORIAL HepG2 Assay for human Liver X Receptor (LXR), DR4 submotif (AID 2282929). The settings on record: HepG2 Attagene DR4 cis-reporter, mRNA transcription; actives raise or lower the signal. An outline of the steps:
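HepG2 cells were transiently transfected with multiple cis-regulated reporter units and dosed for 24 hours. The DR4 reporter mRNA was quantified by RT-PCR, 6-FAM labelling and capillary electrophoresis. Bidirectional fits used DMSO as baseline.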

Test [15] concerns the target Aryl hydrocarbon receptor (Homo sapiens) (UniProt P35869). Description: ATG_Ahr_CIS: Attagene CIS-FACTORIAL HepG2 Assay for human Aryl Hydrocarbon Receptor (Ahr) (AID 2282930). As to conditions: HepG2 AhR cis-factorial reporter transcription; actives raise or lower the signal. The method in brief:
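Read-out: reporter mRNA quantified by RT-PCR with fluorescent primer extension and capillary electrophoresis. Human HepG2 liver cells carried transfected cis-promoter reporter units and were exposed to chemical for 24 h; gain or loss fitted relative to DMSO.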

Test [16] can be described thus: ATG_AP_1_CIS: Attagene CIS-FACTORIAL HepG2 Assay for human Activator Protein 1 (AP-1) (AID 2282931). The settings on record: HepG2 Attagene cis-factorial AP-1 reporter mRNA; actives raise or lower the signal. The method in brief: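 HepG2 cells transiently transfected with cis-element-driven reporter transcription units, dosed for 24 hours. Reporter mRNA measured by RT-PCR, 6-FAM labelling, HpaI digestion and capillary electrophoresis. Bidirectional fitting against DMSO baseline.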

Test [17] in a line: ATG_BRE_CIS: Attagene CIS-FACTORIAL HepG2 Assay for human Bone Morphogenetic Protein (BMP) Response Element (BRE) (AID 2282933). The settings on record: HepG2 BMP response element reporter, Attagene transcription factor profiling; actives raise or lower the signal. An outline of the steps: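 Read-out: reporter mRNA induction quantified by RT-PCR and capillary electrophoresis after 24 h chemical exposure of transfected HepG2 cells. Endogenous factor activity on the BMP response element; gain or loss fitted against DMSO baseline.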

Test [18] can be described thus: ATG_AP_2_CIS: Attagene CIS-FACTORIAL HepG2 Assay for human Activator Protein 2 (AP-2) (AID 2282932). The settings on record: HepG2 AP-2 cis-reporter, Attagene transcription factor profiling; actives raise or lower the signal. An outline of the steps:
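HepG2 cells transiently transfected with cis-element reporter units and exposed for 24 h. Reporter mRNA measured by RT-PCR, FAM labelling, HpaI digestion and capillary electrophoresis. Changes in either direction fitted relative to DMSO.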

The target of test [19] is Retinoic acid receptor alpha (Homo sapiens) (UniProt P10276). Description: ATG_DR5_RAR_CIS: Attagene CIS-FACTORIAL HepG2 Assay for human Retinoic Acid Receptor Alpha (RARE), DR5 submotif (AID 2282934). As to conditions: HepG2 Attagene cis-factorial RARE DR5 reporter, mRNA; actives raise or lower the signal. An outline of the steps: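 Read-out: DR5-driven reporter transcript measured by RT-PCR, 6-FAM primer extension, HpaI digest and capillary electrophoresis. Human HepG2 liver cells carry transiently transfected cis-element reporter constructs; dosing lasts 24 h. Gain or loss of signal fitted against DMSO baseline.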

Calls of active or inactive are those of the source. Rule for the calls: active = hit-call score of the fitted dose curve at least 0.9, where 1 is the maximum; inactive = score below 0.9.

CCAAT/enhancer-binding protein beta (Homo sapiens), sequence (P17676 whole entry, looked up): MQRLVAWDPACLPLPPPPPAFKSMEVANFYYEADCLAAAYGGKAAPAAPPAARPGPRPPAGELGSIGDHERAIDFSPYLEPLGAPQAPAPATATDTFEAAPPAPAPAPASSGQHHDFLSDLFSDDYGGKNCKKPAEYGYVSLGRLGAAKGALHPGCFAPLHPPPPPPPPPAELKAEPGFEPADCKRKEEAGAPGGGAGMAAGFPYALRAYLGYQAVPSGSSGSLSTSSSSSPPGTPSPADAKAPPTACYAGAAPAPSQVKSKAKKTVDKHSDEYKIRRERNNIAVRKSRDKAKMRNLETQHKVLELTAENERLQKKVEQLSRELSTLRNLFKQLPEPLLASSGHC
Aryl hydrocarbon receptor (Homo sapiens), sequence (P35869 whole entry, looked up): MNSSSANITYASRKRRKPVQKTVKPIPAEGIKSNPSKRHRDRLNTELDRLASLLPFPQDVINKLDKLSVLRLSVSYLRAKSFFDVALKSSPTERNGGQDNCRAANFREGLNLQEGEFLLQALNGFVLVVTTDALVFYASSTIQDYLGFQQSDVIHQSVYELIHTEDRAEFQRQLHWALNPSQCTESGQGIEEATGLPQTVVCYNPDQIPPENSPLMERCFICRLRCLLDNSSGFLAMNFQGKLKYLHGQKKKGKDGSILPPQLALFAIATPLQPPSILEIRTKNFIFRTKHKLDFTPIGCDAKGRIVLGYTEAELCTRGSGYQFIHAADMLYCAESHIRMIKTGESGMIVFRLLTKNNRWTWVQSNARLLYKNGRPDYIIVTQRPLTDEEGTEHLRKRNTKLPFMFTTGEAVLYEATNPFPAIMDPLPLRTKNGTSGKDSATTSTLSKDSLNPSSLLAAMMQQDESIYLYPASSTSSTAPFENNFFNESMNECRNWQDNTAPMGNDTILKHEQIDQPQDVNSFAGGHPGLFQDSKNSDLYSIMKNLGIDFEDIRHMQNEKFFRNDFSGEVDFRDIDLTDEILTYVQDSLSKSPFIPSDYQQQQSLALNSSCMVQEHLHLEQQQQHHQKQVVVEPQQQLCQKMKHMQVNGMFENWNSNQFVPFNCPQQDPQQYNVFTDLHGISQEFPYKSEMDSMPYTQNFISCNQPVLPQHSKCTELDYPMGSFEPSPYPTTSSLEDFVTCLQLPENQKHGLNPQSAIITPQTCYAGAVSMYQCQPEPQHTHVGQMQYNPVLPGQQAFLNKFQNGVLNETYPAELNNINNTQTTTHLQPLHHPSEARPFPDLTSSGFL
Retinoic acid receptor alpha (Homo sapiens), sequence (P10276 whole entry, looked up): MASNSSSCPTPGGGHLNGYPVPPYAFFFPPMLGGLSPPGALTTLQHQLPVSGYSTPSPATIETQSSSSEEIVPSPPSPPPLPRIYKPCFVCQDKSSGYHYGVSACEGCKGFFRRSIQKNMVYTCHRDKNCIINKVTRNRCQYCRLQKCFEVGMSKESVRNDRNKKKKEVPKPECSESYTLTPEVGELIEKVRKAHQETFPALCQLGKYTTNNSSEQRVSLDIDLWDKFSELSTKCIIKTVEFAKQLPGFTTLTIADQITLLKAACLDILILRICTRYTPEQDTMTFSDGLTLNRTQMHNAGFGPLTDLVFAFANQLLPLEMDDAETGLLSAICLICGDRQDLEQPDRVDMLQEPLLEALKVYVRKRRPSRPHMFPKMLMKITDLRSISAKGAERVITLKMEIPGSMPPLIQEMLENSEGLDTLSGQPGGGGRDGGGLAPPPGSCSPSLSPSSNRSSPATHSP

Usually AC50 stands for the concentration at which the activity in the assay is half-maximal. Consider `CCCc1cc(=O)[nH]c(=S)[nH]1`, for which the outcome in [1], in test [2], in [3], in test [4], in [5] and in [6] was inactive. Besides, the call in test [7], in test [8], in [9], in [10], in test [11] and in [12] was inactive. The compound was classed as inactive in test [13], in test [14], in test [16] and in [17]. For the same compound, in test [15], the AC50 is 63.9 µM (active).
For `Cc1cccc(Nc2cc(Cl)nc(SCC(=O)O)n2)c1C`, the compound was called inactive in test [1], in [2], in [3], in test [4], in test [5] and in [6]. Besides, the result in [7], in test [8], in test [9], in test [10], in [11] and in [12] was inactive. Besides, the outcome in [13], in [14], in [15], in [16], in test [18] and in [17] was inactive. Further, the call in test [19] was inactive.
In the case of `Oc1ccc2c(c1)OC[C@@H](N1CCC(O)(c3ccc(F)cc3)CC1)[C@H]2O`, the result in [1], in [2], in [3], in test [4], in test [5] and in test [6] was inactive. For the same compound, the call in [7], in test [8], in [9], in [10], in [11] and in [12] was inactive. Besides, the compound was classed as inactive in test [13], in test [14], in test [16] and in [18]. In addition, the concentration at half-maximal activity (AC50) was 50 µM (active) in [15] and 62.1 µM (active) in test [17].
Consider `c1cc(-c2ccncc2)ccn1`, for which the result in test [1], in test [2], in test [3], in [4], in test [5] and in test [6] was inactive. Moreover, the result in test [7], in [8], in test [9], in test [10], in test [11] and in test [12] was inactive. For the same compound, the result in [13], in [14], in [15], in test [16] and in test [19] was inactive.
